Assay [1] in a line: qHTS assay to identify small molecule agonists of the estrogen receptor alpha (ER-alpha) signaling pathway in the presence of an antagonist - cell viability counter screen (AID 1259386).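 Further: cells exposed to compounds for 22 h at 37 °C before the viability read; nearly all actives have a fitted effect of over 30% in size.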 The note with it: VM7Luc4E2 viability, CellTiter-Fluor fluorescence, 22 h; series mostly up to 92.4 µM. The essentials: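 Fluorescent CellTiter-Fluor viability signal from VM7Luc4E2 cells, with the reagent added during the final hour of a 22hr compound exposure at 37C in the presence of 10.0nM ICI-182,780.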
Background: In qHTS, concentration-response curves come from the screen itself.

Assay [2] has as its target Progesterone receptor (Homo sapiens) (UniProt P06401). The assay is described as follows: qHTS assay to identify small molecule agonists of the progesterone receptor (PR) signaling pathway (AID 1346784; calls by dose curve; further: nearly all actives have a fitted effect of over 30% in size). The note with it: PR-UAS-bla HEK293T, beta-lactamase FRET ratio, 16 h; series mostly up to 92.4 µM. A digest of the protocol:
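Seed PR-UAS-bla HEK 293T cells (2% charcoal-stripped FBS), incubate 6 hr at 37C; add compounds in DMSO, 16 hr at 37C; add LiveBLAzer B/G substrate, 2 hr RT; read fluorescence intensity.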

For assay [3] the target is unchanged. Put plainly: qHTS assay to identify small molecule antagonists of the progesterone receptor (PR) signaling pathway (AID 1346795; active means well fitted inhibition curve with a large enough effect in the signal ratio in the repeat runs, not every such curve was filed as active; the % refers to the signal ratio; further: potency means the concentration at half of the fitted maximal effect). The note with it: PR-UAS-bla HEK293T, beta-lactamase FRET ratio, 16 h; series mostly up to 92.4 µM. A digest of the protocol: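 Screening used a GripTite HEK293T line with PR-responsive UAS-beta-lactamase. Cells were challenged with compound in the presence of 1 nM R5020 final for 16 hr at 37C; B/G FRET substrate, 2 hr room temperature, fluorescence.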

The nature of assay [4]: qHTS assay to identify small molecule agonists of the progesterone receptor (PR) signaling pathway - cell viability counter screen (AID 1346799; calls by dose curve; further: nearly all actives have a fitted effect of over 45% in size). The note with it: PR-UAS-bla HEK293T viability, CellTiter-Glo luminescence, 16 h; series mostly up to 92.4 µM. The essentials:
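Using the same plates as the PR reporter screen, HEK293T PR-UAS-bla cells received compounds for 16 hr at 37C and were then lysed with CellTiter-Glo; luminescence was read 30 min later at room temperature.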

Assay [5] in a line: qHTS assay to identify small molecule antagonists of the TGF-beta/Smad signaling pathway - cell viability counter screen (AID 1346824). Further: nearly all actives have a fitted effect of over 50% in size. The following applies: SBE-bla HEK293T viability, CellTiter-Glo luminescence; series mostly up to 76.8 µM. The essentials: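 SBE-bla HEK 293T cells, incubated overnight, then compound plus 0.25 ng/mL TGF-beta1 (stock added) for 5 hr at 37 C. Viability was read in the same wells by CellTiter-Glo luminescence after 30 min at room temperature.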

The nature of assay [6]: qHTS assay to identify small molecule agonists of the TGF-beta/Smad signaling pathway - cell viability counter screen (AID 1346829). Further: top concentration of the series differs between compounds; nearly all actives have a fitted effect of over 45% in size. The note with it: SBE-bla HEK293T viability, CellTiter-Glo luminescence, 5 h; series mostly up to 76.8 µM. The essentials:
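Tox21 qHTS format: SBE-bla HEK 293T cells treated with DMSO-dissolved compounds for 5 hr; CellTiter-Glo luminescence after 30 min at room temperature.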

Assay [7] in a line: qHTS assay to identify small molecule agonists of the TGF-beta/Smad signaling pathway (AID 1346859; active means well fitted activation curve with a large enough effect in the signal ratio in the repeat runs, not every such curve was filed as active; the % refers to the signal ratio). The following applies: SBE-bla HEK293T, TGF-beta/Smad beta-lactamase reporter, 5 h; series mostly up to 76.8 µM. The essentials:
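Beta-lactamase reporter activity downstream of Smad binding elements was measured in stably transfected HEK 293T cells; compounds were incubated for 5 hr, substrate for 2 hr at room temperature.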

Assay [8] deals with Thyrotropin-releasing hormone receptor (Homo sapiens) (UniProt P34981). The assay is described as follows: qHTS assay to identify small molecule antagonists of the thyrotropin-releasing hormone receptor (TRHR) signaling pathway (AID 1346877; active means well fitted inhibition curve with a large enough effect in the repeat runs, not every such curve was filed as active). The following applies: TRHR-HEK293, TRH-induced calcium fluorescence, antagonist mode; series mostly up to 51.3 µM. The essentials:
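In this cell-based calcium flux format, HEK293 cells expressing TRHR received test compound for 5 min before the agonist TRH (1 nM final). Dye loading lasted 2 h at 37 °C.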

The target is the same in assay [9]. Put plainly: qHTS assay to identify small molecule agonists of the thyrotropin-releasing hormone receptor (TRHR) signaling pathway (AID 1346891; calls by dose curve). The note with it: TRHR-HEK293 calcium fluorescence, agonist mode; series mostly up to 57.6 µM. A digest of the protocol: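 Overnight-plated (18 h, 37 °C, 5% CO2) TRHR-Hek293 cells; 2 h calcium dye at 37 °C; compound in DMSO; 3-min kinetic fluorescence read.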

Assay [10] is described as follows: qHTS assay to identify small molecule antagonists of the progesterone receptor (PR) signaling pathway - cell viability counter screen (AID 1346798). Further: nearly all actives have a fitted effect of over 50% in size. The following applies: PR-UAS-bla HEK293T viability, CellTiter-Glo luminescence, 16 h; series mostly up to 92.4 µM. A digest of the protocol: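 Measures cytotoxicity in parallel with the PR antagonist reporter read: HEK293T PR-UAS-bla cells get compound and R5020 for 16 hr, and remaining viable cells are quantified by CellTiter-Glo luminescence.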

The record followed here is PubChem BioAssay (Tox21).

Each structure is given as a SMILES string. Results filed as inconclusive are left out. Calls of active or inactive are those of the source. Unless noted, the call rests on the fitted dose curve; in most records, active means well fitted curve in the direction sought with a large enough effect in the repeat runs; inconclusive means weak or mixed curves; inactive means no such curve, though single readings can be large; an effect the other way counts as inactive or inconclusive.

Chain of Thyrotropin-releasing hormone receptor (Homo sapiens) (P34981 whole entry, looked up): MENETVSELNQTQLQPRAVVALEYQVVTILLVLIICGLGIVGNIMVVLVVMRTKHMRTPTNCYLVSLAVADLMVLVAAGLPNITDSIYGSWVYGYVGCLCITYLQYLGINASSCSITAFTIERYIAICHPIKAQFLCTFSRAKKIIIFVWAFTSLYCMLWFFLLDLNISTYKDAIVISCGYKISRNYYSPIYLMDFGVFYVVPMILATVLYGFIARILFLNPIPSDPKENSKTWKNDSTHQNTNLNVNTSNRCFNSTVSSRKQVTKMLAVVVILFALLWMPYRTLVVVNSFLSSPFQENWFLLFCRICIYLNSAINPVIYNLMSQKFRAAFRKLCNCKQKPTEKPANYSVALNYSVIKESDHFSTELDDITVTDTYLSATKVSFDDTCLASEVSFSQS
Chain of Progesterone receptor (Homo sapiens) (P06401 whole entry, looked up): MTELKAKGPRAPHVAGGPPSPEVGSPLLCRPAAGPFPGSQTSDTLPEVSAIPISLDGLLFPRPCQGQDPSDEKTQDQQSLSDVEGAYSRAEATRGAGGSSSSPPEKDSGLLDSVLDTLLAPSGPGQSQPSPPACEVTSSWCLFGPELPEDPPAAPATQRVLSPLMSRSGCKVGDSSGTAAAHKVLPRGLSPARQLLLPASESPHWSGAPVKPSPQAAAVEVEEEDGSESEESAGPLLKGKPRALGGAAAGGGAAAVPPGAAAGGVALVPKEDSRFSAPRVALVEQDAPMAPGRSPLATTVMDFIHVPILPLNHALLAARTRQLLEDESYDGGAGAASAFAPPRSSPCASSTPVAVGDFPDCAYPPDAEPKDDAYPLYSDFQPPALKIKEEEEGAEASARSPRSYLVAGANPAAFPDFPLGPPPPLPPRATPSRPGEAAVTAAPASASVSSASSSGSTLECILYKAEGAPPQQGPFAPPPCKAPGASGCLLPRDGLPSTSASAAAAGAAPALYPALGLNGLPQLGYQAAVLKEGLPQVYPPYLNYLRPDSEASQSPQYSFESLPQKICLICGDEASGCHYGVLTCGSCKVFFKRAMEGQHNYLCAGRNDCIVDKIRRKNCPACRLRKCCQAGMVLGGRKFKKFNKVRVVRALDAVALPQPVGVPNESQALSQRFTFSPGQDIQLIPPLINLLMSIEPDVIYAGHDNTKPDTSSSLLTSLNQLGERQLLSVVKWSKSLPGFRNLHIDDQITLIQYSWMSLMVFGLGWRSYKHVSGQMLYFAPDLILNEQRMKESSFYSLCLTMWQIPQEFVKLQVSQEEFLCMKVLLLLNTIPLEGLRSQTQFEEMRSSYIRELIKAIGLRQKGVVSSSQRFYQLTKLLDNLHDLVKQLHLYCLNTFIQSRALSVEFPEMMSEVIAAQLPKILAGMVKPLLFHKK

On to `Clc1ccc(C(Cl)(Cl)Cl)cc1Cl`, for which the Potency entry in [1], in assay [2], in [3], in assay [4], in assay [5] and in assay [6] was “inactive” each time. In addition, the Potency entry in assay [8] and in assay [9] was “inactive” throughout. In addition, the outcome in assay [7] was inactive.

As to `BrCCCBr`, the Potency result in assay [1], in [2], in assay [3], in assay [10], in [6] and in assay [8] was “inactive” each time. Further, the Potency entry in assay [9] is “inactive”.

Regarding `Clc1ccc(C(c2ccc(Cl)cc2)C(Cl)Cl)cc1`, the Potency result in assay [1], in assay [2], in assay [10] and in assay [5] was “inactive” in each case. The Potency in assay [3] was 7.82 µM (active). The result in [7] was inactive.

`CC(C)C(Br)C(=O)NC(N)=O` (centres undefined): the Potency result in assay [1], in [2], in assay [3], in assay [4], in assay [6] and in [8] was “inactive” throughout. Moreover, the Potency result in [9] was “inactive”. The compound was classed as inactive in [7].

Regarding `CC[N+]1(CC)CCC(OC(=O)C(O)(c2ccccc2)c2ccccc2)C1` (centres undefined), the Potency result in assay [1], in assay [2], in [3], in assay [10], in assay [5] and in assay [6] was “inactive” each time. In addition, the Potency result in [8] and in assay [9] was “inactive” each time. In addition, in [7], the compound was called inactive.

For the compound `[Cl-].[Cl-].[Sn+2]`, the Potency entry in assay [1], in [2], in assay [3], in assay [4], in [5] and in assay [6] was “inactive” throughout. Besides, the result in assay [7] was inactive.

On to `COC(=O)c1ccccc1S(=O)(=O)NC(=O)Nc1nc(C)nc(OC)n1`, for which the Potency entry in assay [1], in assay [2], in assay [3], in assay [10], in [5] and in assay [6] was “inactive” in each case. In addition, the Potency result in assay [8] and in [9] was “inactive” in each case. In [7], the result was inactive.

With `CCOP(=S)(OCC)SC(CCl)N1C(=O)c2ccccc2C1=O` (centres undefined), the Potency entry in assay [1], in [2], in [10], in [6], in assay [8] and in assay [9] was “inactive” throughout. Further, the Potency in assay [3] was 27.3 µM (active).

As to `CN1C2CCC(C)(C)C1CC(OC(=O)C(O)(c1cccs1)c1cccs1)C2` (centres undefined), the Potency entry in assay [1], in assay [2], in [3], in assay [10], in assay [5] and in assay [6] was “inactive” in each case. The Potency entry in assay [8] and in assay [9] was “inactive” in each case. Further, the outcome in assay [7] was inactive.

Take `CN1C(=O)[C@@H](NC(=O)c2cc3ccccc3[nH]2)N=C(c2ccccc2)c2ccccc21`: the Potency entry in assay [1], in [2], in assay [3], in assay [10], in [5] and in assay [6] was “inactive” throughout. In addition, the Potency entry in [8] and in assay [9] was “inactive” each time.

`C=CC(=C)C`: the Potency result in [1], in assay [2], in assay [3], in assay [10], in assay [5] and in assay [6] was “inactive” in each case. Also, the Potency result in assay [8] and in assay [9] was “inactive” in each case. In addition, in [7], the compound was called inactive.

For `CC(Cc1ccc2c(c1)OCO2)NO` (centres undefined), the Potency result in [1], in assay [2], in assay [3], in assay [4], in [5] and in assay [6] was “inactive” each time. The Potency result in [8] and in assay [9] was “inactive” throughout. In [7], the compound was called inactive.

Consider `Cc1cc2c3c(c1)C(c1ccccc1)=N[C@@H](NC(=O)c1ccncc1)C(=O)N3CC2`, for which the Potency result in [1], in assay [2], in [3], in assay [10], in [5] and in [6] was “inactive” throughout. Further, the Potency entry in assay [8] and in [9] was “inactive” in each case. Also, the compound was called inactive in [7].

For the compound `COP(=O)(OC)O/C(=C\Cl)c1cc(Cl)c(Cl)cc1Cl`, the Potency result in [1], in [2], in [5], in assay [6], in assay [8] and in [9] was “inactive” each time. Moreover, the Potency in assay [3] was 6.86 µM (active). Besides, in [7], the compound was classed as inactive.

Take `N#Cc1ccc(N(CC(N)=O)CC(F)(F)F)cc1C(F)(F)F`: the Potency entry in assay [1], in [2], in [4], in assay [5], in assay [6] and in [8] was “inactive” each time. Moreover, the Potency result in assay [9] is “inactive”. Moreover, in assay [7], the compound was classed as inactive.

On to `CC(C)C(Nc1ccc(C(F)(F)F)cc1Cl)C(=O)OC(C#N)c1cccc(Oc2ccccc2)c1` (centres undefined), for which the Potency entry in assay [1], in [2], in [10] and in [5] was “inactive” in each case. For the same compound, in assay [7], the call was inactive.

With `Cc1cccc(Cc2cnc[nH]2)c1C`, the Potency result in assay [1], in assay [2], in assay [10], in assay [4], in assay [5] and in assay [6] was “inactive” in each case. In addition, the result in assay [7] was inactive.
